Assay results from PubChem BioAssay AID588591 (National Center for Advancing Translational Sciences (NCATS), 2011).
Hit rate of the full screen: of about 390,000 compounds, about 4,700 (1.2%) were called active. Inconclusive results (about 4%) are left out. This is one part of a sample in which actives are shown more often than they occur. Calls come from the whole dose curve; as a rule, active = well fitted inhibition curve with a large enough effect; inconclusive = small, poorly fitted or top-dose-only effect, or another doubt; inactive = no such curve, though single readings can be large or run the other way.

target: DNA polymerase eta (Homo sapiens) (UniProt Q9Y253); assay: qHTS for Inhibitors of Polymerase Eta; settings: recombinant Pol eta, fluorescent DNA replication assay; series mostly up to 114 µM
Summary of the method: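 Fluorescent replication assay: 50 nM final substrate added after a 15 min room-temperature compound preincubation with 10 nM enzyme. Signal taken at 0 min and again at 10 min.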
Potency is the fitted concentration of half-maximal effect.

Chain of DNA polymerase eta (Homo sapiens) (Q9Y253 whole entry, looked up): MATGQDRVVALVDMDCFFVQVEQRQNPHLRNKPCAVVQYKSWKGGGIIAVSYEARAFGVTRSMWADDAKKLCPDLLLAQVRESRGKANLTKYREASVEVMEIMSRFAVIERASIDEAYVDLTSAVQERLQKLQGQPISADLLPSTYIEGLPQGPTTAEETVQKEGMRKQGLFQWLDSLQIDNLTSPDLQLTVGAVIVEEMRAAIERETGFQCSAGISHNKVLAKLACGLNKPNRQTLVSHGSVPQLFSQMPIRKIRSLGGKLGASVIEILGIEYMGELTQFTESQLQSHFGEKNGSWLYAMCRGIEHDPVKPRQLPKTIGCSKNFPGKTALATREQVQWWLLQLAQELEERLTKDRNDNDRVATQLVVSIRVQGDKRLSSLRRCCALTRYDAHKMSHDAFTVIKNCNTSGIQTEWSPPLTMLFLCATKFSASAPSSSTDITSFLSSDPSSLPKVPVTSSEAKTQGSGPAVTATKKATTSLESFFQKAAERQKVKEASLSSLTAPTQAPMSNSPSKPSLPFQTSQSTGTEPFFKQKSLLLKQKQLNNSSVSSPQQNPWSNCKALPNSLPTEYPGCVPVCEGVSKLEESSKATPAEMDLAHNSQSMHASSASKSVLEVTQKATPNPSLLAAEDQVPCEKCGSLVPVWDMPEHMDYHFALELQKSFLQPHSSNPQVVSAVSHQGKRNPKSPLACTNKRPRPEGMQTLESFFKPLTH

Potency, active:
ON=C1/C(=N\O)CC2(C/C1=N/O)OCCO2 56.2 µM
O=C(CCNC(=O)c1ccccc1)NN=Cc1ccc(Br)o1 56.2 µM
C#Cc1ccc([C@@H]2C=C(C(=O)O)O[C@H](OCCCCO)C2)cc1 20 µM
CS(=O)(=O)c1ccc2c(c1)SC1=NC(=O)/C(=C/c3ccco3)C(=N)N12 3.16 µM
CSc1nnc(SCc2nc3sc(C(=O)O)c(C)c3c(=O)[nH]2)s1 3.16 µM
O=C(Cc1ccc(S(=O)(=O)N2CCCC2)s1)NC1CCCCCC1 14.1 µM
NC(=O)c1c(NC(=O)CSc2nnc(-c3ccco3)n2N)sc2c1CCCC2 12.6 µM
O=C(O)c1ccc2c(c1)C(=O)N(c1ccc(/C=C/C(=O)c3ccccc3)cc1)C2=O 22.4 µM
COc1cccc(/C=N/Nc2ccc(S(=O)(=O)Nc3ccccc3C(=O)O)cc2[N+](=O)[O-])c1O 17.8 µM
O=C(COc1ccc(/C=N/NC(=O)c2ccc(O)cc2)cc1)Nc1ccc([N+](=O)[O-])cc1 4.47 µM
CCC(=O)N1c2ccc(S(=O)(=O)NCc3ccco3)cc2CC1C (configuration not stated) 56.2 µM
O=C(O)c1cccc2c1C(=O)N(C1CCCCC1)C2 31.6 µM
COc1ccc2[nH]c3c(C)c4cc[n+](C)cc4c(C)c3c2c1 1.12 µM
CC(C)(C)C1C/C(=C/c2ccco2)C(=O)/C(=C/c2ccco2)C1 (configuration not stated) 28.2 µM
Nc1ccc2nc3c(=O)[nH]c(=S)[nH]c3nc2c1 1.12 µM
CCc1cc(C(=O)Nc2nnc(C3CC3)s2)sc1C 50.1 µM
O=C(COC(=O)c1ccccc1O)NCc1ccco1 79.4 µM
CCc1nc2cccnc2n1-c1ccc(C(=O)O)cc1 20 µM
O=C1CSC(=S)N1/N=C/c1ccc(O)c([N+](=O)[O-])c1 6.31 µM

Potency, inactive:
CCOC(=O)Cc1csc(SCc2cc(=O)oc3cc(O)ccc23)n1
Cc1ccc2nc(COc3ccc(NC(=O)COc4ccccc4F)cc3)cc(=O)n2c1
CC(C)c1c(O)nc(SCCOc2ccc(Cl)cc2)[nH]c1=O
O=C(COC(=O)c1cc(=O)[nH]c2ccccc12)Nc1nc(-c2cccc(Br)c2)cs1
COC(=O)Nc1ccc(S(=O)(=O)Nc2cc(OC)nc(OC)n2)cc1
Cc1ccccc1NC(=O)c1cc2c([nH]c1=O)CC(C)(C)CC2=O
O=C(COc1ccc2c(C(F)(F)F)cc(=O)oc2c1)Nc1ccc2c(c1)OCCO2
COc1ccc(NC(=O)CSc2nc3ccccc3[nH]2)cc1
CC(C)c1ccc(C2C(C(=O)c3ccco3)=C(O)C(=O)N2CC2CCCO2)cc1 (configuration not stated)
Cc1ccccc1-c1nc2cc(NC(=O)c3cccc(OCCC(C)C)c3)ccc2o1
CCOC(=O)c1cc2c(=O)n3ccccc3nc2n(CCCOC)c1=NC(=O)C(C)(C)Oc1ccc(Cl)cc1
COc1cccc(Nc2nc3ccccc3c3nncn23)c1
Cc1cc(=O)[nH]c(SCc2ccc(Cl)cc2)n1
CCOC(=O)c1c(S(=O)(=O)NCC(=O)Nc2ccc(Cl)c(C(F)(F)F)c2)c(C)n(C)c1C
CCOc1ccc(NC(=O)c2c(NC(=O)Cc3ccccc3)sc3c2CCC(C)C3)cc1 (configuration not stated)
Cc1ccc(-c2ccc(/C=C(\C#N)C(N)=S)o2)c([N+](=O)[O-])c1
O=C(CSCc1ccc([N+](=O)[O-])cc1)NCCSCc1ccccc1
CN(c1ccccc1)S(=O)(=O)c1ccc(Cl)c(C(=O)OCC(=O)N2CCOCC2)c1
COc1ccc(S(=O)(=O)NC(C)c2ccccc2)cc1C(=O)N1CCCCC1 (configuration not stated)
CC(NC(=O)CCc1cn(Cc2ccccc2Cl)c2ccccc12)c1ccccc1 (configuration not stated)
Cc1ccc(S(=O)(=O)N2CCOCC2)cc1NC(=O)c1ccncc1
COc1cccc2c1cc1c(=O)n(CC(=O)N3CCN(c4cccc(Cl)c4)CC3)nc(C)n12
CCOC(=O)C1CCN(C(c2ccc(F)cc2)c2sc3nc(-c4ccco4)nn3c2O)CC1 (configuration not stated)
CCCNC(=O)c1ccc2c(c1)ncn2-c1ccc(C)cc1C
O=C(Nc1ccc(F)cc1)c1cc2c(s1)CCCC2
COc1ccccc1CNS(=O)(=O)c1cc(Br)cc2c1N(C(C)=O)C(C)C2 (configuration not stated)
CCCCn1cc(S(=O)(=O)c2ccc(OCC)cc2)c(=O)c2cc(OC)c(OC)cc21
COc1ccc(N(CC(=O)NCCc2ccc(Cl)cc2)S(=O)(=O)c2c(C)nn(C)c2C)cc1
CC(C)(C)c1ccc(C(=O)NCC(c2ccco2)S(=O)(=O)c2ccc(F)cc2)cc1 (configuration not stated)
Cc1ccc(C)c(Cn2c(C(=O)O)c(CNCc3cccs3)c3ccccc32)c1
Cc1ccc(C)c(N2CCN(C(=O)Cn3ncc4c(=O)oc5ccc(C)cc5c43)CC2)c1
CCOCCCn1c(SCC(=O)Nc2ccc(CC)cc2)nc2ccccc2c1=O
Cc1cc2ccccc2n1CCNC(=O)c1ccc(F)cc1
Cc1nn(Cc2ccc(F)cc2)c(C)c1NC(=O)c1cc(CC(C)C)on1
CCc1nn(CC(=O)NCC(C)c2ccccc2)c(=O)c2cc3occc3n12 (configuration not stated)
Cc1cccc(NC(=O)CSc2nc3c(oc4ccccc43)c(=O)n2-c2ccc(F)cc2)c1
COc1cc(NC(=O)CSc2nc3nc(C)c(Cc4ccc(C)cc4)c(C)n3n2)cc(OC)c1OC
CCOC(=O)c1cccc(NC(=O)Cn2cnc3nc4c(cc3c2=O)CCCC4)c1
Cc1ccccc1CNC(=O)C(=O)NCC(c1cccs1)S(=O)(=O)c1cccs1 (configuration not stated)
COCCNC(=S)Nc1cc(S(=O)(=O)N2CCOCC2)ccc1N1CCCCC1
Cc1ccc(C(=O)N/N=C/c2sc(=O)n(Cc3cccc(C(=O)O)c3)c2Cl)cc1
Cc1nc2nc(SCC(=O)NC3CCC(C)CC3)nn2c(C)c1Cc1ccccc1Cl (configuration not stated)
Cc1ccc2nc(SCC(=O)Nc3cccc4ccccc34)nc(=O)n2c1
CCc1cccc(NC(=O)CN(C)S(=O)(=O)c2ccc3[nH]c4c(c3c2)CCCC4)c1
CCOC(=O)C1CCN(c2nc3c(S(=O)(=O)c4ccc(CC)cc4)nnn3c3ccc(Cl)cc23)CC1
CCOc1ccc(S(=O)(=O)N(CC(=O)NCCSCc2ccc(C)cc2)c2ccccc2)cc1
CC1=C(C(=O)OCc2ccc(C)cc2)C(c2ccccc2Cl)CC(=O)N1 (configuration not stated)
CC(Oc1ccc(Br)cc1)C(=O)NCC(c1ccco1)N1CCCCC1 (configuration not stated)
Cc1c(Cl)cccc1NC(=O)N1CCN(C(=O)c2nsc3ccccc23)CC1
CCN(CC)Cc1nc2sc(C)c(C)c2c(=O)[nH]1
COc1ccccc1CNc1nccn(-c2ccc(F)cc2)c1=O
Cc1ccc(Cl)cc1NC(=O)C(C)n1nnc2sc(-c3ccccc3)cc2c1=O (configuration not stated)
COc1ccccc1NC(=O)COC(=O)Cc1ccc(S(=O)(=O)N2CCCCC2)s1
COc1ccc(CCNc2nc3c(-c4cccc(F)c4)nnn3c3ccccc23)cc1OC
COc1ccc(NC(=O)CN2CCCN(Cc3ccccc3)S2(=O)=O)cc1
CN1c2ccc(Cl)cc2-c2nc(SCC(=O)Nc3cc(F)ccc3F)ncc2S1(=O)=O
Cc1cc(O)c(C(c2ccccc2)N2CCN(c3ccccc3F)CC2)c(=O)n1Cc1ccco1 (configuration not stated)
Cc1ccc(-c2cc(N)n(Cc3cccc(Cl)c3)n2)cc1
CCn1c2ccccc2c2nnc(N3CCN(c4cc(C)ccc4C)CC3)nc21
O=C(O)/C(=C/c1c(C(=O)O)[nH]c2cc(Cl)cc(Cl)c12)c1ccccc1
CCCCC12CN3CC(C)(CN(C1)C3c1ccc(O)c(OC)c1)C2=O (configuration not stated)
COc1ccc(OC)c(NC(=O)c2ccc3c(c2)C(=O)N(c2ccc(OC(C)=O)cc2)C3=O)c1
Cn1c(=O)[nH]c(=O)c2c1nc(NCCc1ccccc1)n2Cc1ccc(F)cc1
O=C(NCc1ccco1)c1cnn2c(C(F)(F)F)cc(-c3ccco3)nc12
COc1ccccc1N1CC(C(=O)Nc2nnc(SCC(=O)NC(C)C)s2)CC1=O (configuration not stated)
CCN(CC)c1ccc(NS(=O)(=O)c2cc(-c3cc(C)no3)ccc2C)c(C)c1
COc1ccc(CCNC(=O)c2cnc3sc(N4CCCCCC4)nn3c2=O)cc1OC
CC(=O)c1ccc(NC(=O)CSc2nc(-c3ccccc3F)nc3c2c(=O)n(C)c(=O)n3C)cc1
Cn1c(=O)c2c(-c3ccccc3Br)n(Cc3ccccc3)cc2n(C)c1=O
Cc1ccc(Cl)cc1N1CCN(C(=O)c2cnc3c(-c4ccc(F)cc4)c(C)nn3c2C)CC1
CCCc1cc(=O)[nH]c(SCC(=O)Nc2ccc(C(=O)Nc3ccccc3OC)cc2)n1
Cc1ccc(-n2ncc3c(NCCCn4ccnc4)ncnc32)cc1Cl
CCOc1ccc(NC(=O)c2cc3c(=O)n(Cc4cccs4)ccc3nc2C)cc1
